PubChem BioAssay (Tox21)
Inconclusive results are not listed. Where a call stands in place of a potency, no number is given. The source made the active and inactive calls. The call rests on the fitted dose curve; in most records, active means well fitted activation curve with a large enough effect in the repeat runs; inconclusive means weak or mixed curves; inactive means no such curve, though single readings can be large or run the other way.

Biological target: Nuclear receptor subfamily 1 group I member 2 (Homo sapiens) (UniProt O75469)
Experiment: CYP3A4 induction through human pregnane X receptor (PXR) by small molecules, qHTS assay (AID 1346984); further: nearly all actives have a fitted effect of over 40% in size
Details: DPX-2 HepG2 PXR, CYP3A4-luciferin luminescence, 24 h; series mostly up to 46.1 µM
Source text: National Center for Advancing Translational Sciences [NCATS]
NIH Chemical Genomics Center [NCGC]
U.S. Environmental Protection Agency [EPA]
National Institutes of Environmental Health Sciences [NIEHS]
National Toxicology Program [NTP]
The Pregnane X receptor (PXR), a ligand activated nuclear receptor plays a critical role in the regulation of genes involved in drug metabolism and transporters. Activation of PXR is responsible for unwanted adverse drug reactions. PXR binds xenobiotics and when compounds interact with PXR enhances the expression of CYP3A genes. Identifying the compounds with the potential for PXR activation and CYP3A4 induction can be of importance in improving the efficacy of drugs with less toxicity and avoiding drug-drug interactions.
DPX-2 (Puracyp, Inc.) cell lines, used for screening against human PXR activation has HepG2 cells co-transfected with a PXR response element and a luciferase construct containing CYP3A4 promoter. Increase in luciferase activity can be used to identify the compounds that cause the induction of CYP3A4.
DPX-2 cells were dispensed at 2,000 cells per well in 5uL of assay medium into white, solid-bottom 1536-well plates using a Multidrop Combi dispenser (Thermo Scientific). The assay plates were incubated at 37C for 5hr before transferring 23nL of test compounds dissolved in DMSO and positive control via Pintool station (Wako). The assay plates were incubated at 37C for 24hr. After 24hr compound treatment, 1uL of 3uM (final concentration) P450 substrate (P450-Glo CYP3A4 screening system with Luciferin-IPA, Promega) was added by a Flying Reagent Dispenser (FRD, Aurora Discovery). The assay plates were incubated for 3hr at 37C. Then 5ul One-Glo assay reagent (Promega) was added to each plate by an FRD and following 30 min incubation at room temperature, luciferase activity was quantified on a ViewLux plate reader (Perkin Elmer).
Potency means the concentration at half of the fitted maximal effect.

SMILES | Potency
CN1CCN(CCC(=O)N2c3ccccc3Sc3ccc(C(F)(F)F)cc32)CC1 | 14.1 µM (active)
O=c1[nH]cnc2nc[nH]c12 | inactive
CC(C)(C)C(=O)OCOC(=O)[C@@H]1N2C(=O)[C@@H](NC(=O)[C@H](N)c3ccccc3)[C@H]2SC1(C)C | inactive
CC1=C(C(=O)OC(C)C)C(c2cccc([N+](=O)[O-])c2)C(C(=O)OC2CN(C(c3ccccc3)c3ccccc3)C2)=C(N)N1 (stereo not given) | inactive
COc1ccc(C(=O)/C(Br)=C\C(=O)O)cc1 | inactive
Cn1cc(C(=O)[C@@H]2CCc3nc[nH]c3C2)c2ccccc21 | inactive
Cc1cc(C2CCCCC2)n(O)c(=O)c1 | inactive
CCOc1ccc2nc3cc(N)ccc3c(N)c2c1 | inactive
CC(C)(C)CC(C)(C)c1ccc(O)c(Cc2ccc(Cl)cc2Cl)c1 | inactive
O=C(Oc1cccc2cccnc12)c1ccccc1 | inactive
COc1cccc2c1C(=O)c1c(O)c3c(c(O)c1C2=O)C[C@@](O)(C(=O)CO)C[C@@H]3O[C@H]1C[C@H](N)[C@H](O[C@@H]2CCCCO2)[C@H](C)O1 | inactive
CCOC(=O)O[C@]1(C(=O)OCCl)CC[C@H]2[C@@H]3CCC4=CC(=O)C=C[C@]4(C)[C@H]3[C@@H](O)C[C@@]21C | inactive
COc1ccc(-c2ccc3cc(C(=O)O)ccc3c2)cc1C12CC3CC(CC(C3)C1)C2 | inactive
NC(=O)CC[C@@H]1NC(=O)[C@H](Cc2ccccc2)NC(=O)[C@H](Cc2ccc(O)cc2)NC(=O)CCSSC[C@@H](C(=O)N2CCC[C@H]2C(=O)N[C@@H](CCCN=C(N)N)C(=O)NCC(N)=O)NC(=O)[C@H](CC(N)=O)NC1=O | inactive
N/C(=N\N=C\c1ccc(Cl)cc1)N/N=C/c1ccc(Cl)cc1 | inactive
C[C@@H](NCCCc1cccc(C(F)(F)F)c1)c1cccc2ccccc12 | inactive
CCCCCCCCCCCCCCCC[N+](C)(C)CCN(Cc1ccc(OC)cc1)c1ncccn1 | inactive
CCCCC(CC)CN=C(N)NC(N)=NCCCCCCN=C(N)NC(N)=NCC(CC)CCCC (stereo not given) | inactive
Clc1ccccc1C(c1ccccc1)(c1ccccc1)n1ccnc1 | inactive
CCN1/C(=C/C=C/c2sc3ccccc3[n+]2CC)Sc2ccccc21 | inactive

SMILES | Potency
CCCCCCC[N+](CC)(CC)CCCCc1ccc(Cl)cc1 | inactive
Cc1cc(O)c2ccccc2c1O | 1.58 µM (active)
CCCCCCCCOc1ccccc1C(=O)Nc1ccc(C(=O)OCC[N+](C)(CC)CC)cc1 | inactive
CC[C@H](c1ccc(O)cc1)[C@@H](CC)c1ccc(O)cc1 | inactive
CC(=O)N1CCN(c2ccc(OC[C@H]3CO[C@](Cn4ccnc4)(c4ccc(Cl)cc4Cl)O3)cc2)CC1 | inactive
CN(C)[C@@H]1C(=O)C(C(N)=O)=C(O)[C@@]2(O)C(=O)C3=C(O)c4c(O)ccc(Cl)c4[C@@H](O)[C@H]3C[C@@H]12 | inactive
CCOC(=O)/C=C(C)/C=C/C=C(C)/C=C/c1c(C)cc(OC)c(C)c1C | inactive
O=C(OC[C@H]1O[C@@H](OC(=O)c2cc(O)c(O)c(OC(=O)c3cc(O)c(O)c(O)c3)c2)[C@H](OC(=O)c2cc(O)c(O)c(OC(=O)c3cc(O)c(O)c(O)c3)c2)[C@@H](OC(=O)c2cc(O)c(O)c(OC(=O)c3cc(O)c(O)c(O)c3)c2)[C@@H]1OC(=O)c1cc(O)c(O)c(OC(=O)c2cc(O)c(O)c(O)c2)c1)c1cc(O)c(O)c(OC(=O)c2cc(O)c(O)c(O)c2)c1 | inactive
Cc1c(C)c2c(c(C)c1OC(=O)CCC(=O)O)CC[C@@](C)(CCC[C@H](C)CCC[C@H](C)CCCC(C)C)O2 | inactive
CC[C@@]1(O)C(=O)OCc2c1cc1n(c2=O)Cc2cc3c(CN(C)C)c(O)ccc3nc2-1 | inactive
C[C@@H]1C[C@H]2[C@@H]3CCC4=CC(=O)C=C[C@]4(C)[C@@]3(Cl)[C@@H](O)C[C@]2(C)[C@@]1(OC(=O)c1ccco1)C(=O)CCl | inactive
COc1c(C)c2c(c(O)c1C/C=C(\C)CCC(=O)O)C(=O)OC2 | inactive
CC(C)(C)NC(=O)[C@@H]1C[C@@H]2CCCC[C@@H]2CN1C[C@@H](O)[C@H](Cc1ccccc1)NC(=O)[C@H](CC(N)=O)NC(=O)c1ccc2ccccc2n1 | inactive
Cc1ccc(O)c2ncccc12 | inactive
CSc1ccc2c(c1)C(N1CCN(C)CC1)Cc1ccccc1S2 (stereo not given) | 25.1 µM (active)
O=C(N/N=C/c1ccccc1O)c1ccncc1 | inactive
Clc1ccc2nsnc2c1NC1=NCCN1 | inactive
NC(=O)NS(=O)(=O)c1ccc(N)cc1 | inactive
O=C(Nc1cccc(C(F)(F)F)c1)c1cc(Br)cc(Br)c1O | inactive
[O-][n+]1ccccc1SSc1cccc[n+]1[O-] | inactive
